25 molecules from PubChem BioAssay (NCATS) can be followed below.

In assay [1] the test system is Zika virus NS2B-NS3 protease. Put plainly: Primary screen GU AMC qHTS for Zika virus inhibitors (AID 1347154). Note: nearly all actives have a fitted effect of over 70% in size. The procedure, abridged: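 Unlinked Zika NS2B hydrophilic domain–NS3 protease complex at 25 nM in 10 mM Tris-HCl pH 8.0, 0.01% Tween 20, with an AMC peptide substrate. Fluorescence change (340/450 nm) over 15 min at room temperature, normalized to controls, fitted to 4-parameter Hill.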
A general note: Quantitative high-throughput screening tests each substance at several concentrations.

Assay [2] deals with Lysine-specific demethylase 5B (Homo sapiens) (UniProt Q9UGL1). Kind of assay: Optimization screen for KDM5B Histone Demethylases FDH coupled qHTS against the LOPAC library (AID 1347166). The procedure, abridged: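 KDM5BDeltaAP (200nM final) in 50mM HEPES pH 7.5, 0.01% Tween-20 was preincubated with compound for 10 min at room temperature. A substrate mix of 12.5uM H3K4Me3, 25uM a-ketoglutarate, ascorbate, Fe2+, NAD+ and formaldehyde dehydrogenase was then added. NADH fluorescence (340/450 nm) was read initially and after 30 min.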
Lysine-specific demethylase 5B (Homo sapiens), sequence (Q9UGL1 whole entry, looked up): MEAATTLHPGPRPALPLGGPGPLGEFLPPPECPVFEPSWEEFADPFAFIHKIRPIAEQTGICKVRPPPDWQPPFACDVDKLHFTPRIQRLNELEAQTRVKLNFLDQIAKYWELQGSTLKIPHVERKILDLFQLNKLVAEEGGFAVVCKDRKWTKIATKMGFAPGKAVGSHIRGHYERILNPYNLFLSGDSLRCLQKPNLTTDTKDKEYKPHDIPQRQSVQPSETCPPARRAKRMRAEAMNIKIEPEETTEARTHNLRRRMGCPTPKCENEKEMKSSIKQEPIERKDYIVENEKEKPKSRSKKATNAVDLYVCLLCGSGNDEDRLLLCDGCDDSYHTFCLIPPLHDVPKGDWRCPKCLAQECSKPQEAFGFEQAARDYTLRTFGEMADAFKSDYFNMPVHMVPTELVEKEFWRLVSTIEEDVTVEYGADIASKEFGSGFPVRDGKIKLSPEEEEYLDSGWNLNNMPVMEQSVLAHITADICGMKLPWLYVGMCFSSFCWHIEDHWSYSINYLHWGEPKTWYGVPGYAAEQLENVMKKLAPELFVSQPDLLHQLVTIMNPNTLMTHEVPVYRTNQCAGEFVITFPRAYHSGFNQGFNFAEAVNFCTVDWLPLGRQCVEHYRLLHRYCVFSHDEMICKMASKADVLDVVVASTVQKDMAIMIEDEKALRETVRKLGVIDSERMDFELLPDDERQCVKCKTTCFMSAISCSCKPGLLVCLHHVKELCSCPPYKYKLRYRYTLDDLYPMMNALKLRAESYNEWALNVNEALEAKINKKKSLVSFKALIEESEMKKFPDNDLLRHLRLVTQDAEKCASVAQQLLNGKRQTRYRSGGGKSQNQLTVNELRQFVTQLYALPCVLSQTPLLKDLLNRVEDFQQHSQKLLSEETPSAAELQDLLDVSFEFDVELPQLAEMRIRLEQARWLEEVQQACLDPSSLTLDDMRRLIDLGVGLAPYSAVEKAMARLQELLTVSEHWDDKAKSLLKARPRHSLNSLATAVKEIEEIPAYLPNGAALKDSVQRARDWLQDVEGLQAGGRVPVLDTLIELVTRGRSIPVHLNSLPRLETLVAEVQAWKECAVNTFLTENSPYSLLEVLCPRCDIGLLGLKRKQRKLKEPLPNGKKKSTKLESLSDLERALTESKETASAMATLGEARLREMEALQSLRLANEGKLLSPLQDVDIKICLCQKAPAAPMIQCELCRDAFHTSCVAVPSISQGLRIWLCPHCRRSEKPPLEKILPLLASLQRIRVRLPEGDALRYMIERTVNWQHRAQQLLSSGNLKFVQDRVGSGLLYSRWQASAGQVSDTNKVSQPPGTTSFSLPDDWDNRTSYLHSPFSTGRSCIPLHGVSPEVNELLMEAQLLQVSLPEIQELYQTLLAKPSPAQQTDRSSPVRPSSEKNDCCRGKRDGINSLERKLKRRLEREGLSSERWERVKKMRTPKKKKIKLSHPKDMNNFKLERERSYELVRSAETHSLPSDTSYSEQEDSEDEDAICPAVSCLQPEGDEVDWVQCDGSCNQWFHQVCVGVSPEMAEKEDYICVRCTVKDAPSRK

Assay [3] in a line: qHTS to identify inhibitors of the type 1 interferon - major histocompatibility complex class I in skeletal muscle: primary screen against the NCATS LOPAC collection (AID 1347405).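 Note: human myoblasts with HiBiT tag on endogenous HLA-B stimulated by IFN-beta; lytic HiBiT luminescence reporting HLA-B protein level.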 Note: potency is the fitted concentration of half-maximal effect. The procedure, abridged: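 First, engineered myoblasts carrying HLA-B-HiBiT were seeded in medium lacking dexamethasone with 4 ng/ml IFN-beta. After 1 hr, compounds were pinned in (top 46 uM final, 7 points). After 24 hrs at 37 C, luminescence was measured following 10 min lysis.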

Assay [4] can be described thus: qHTS to identify inhibitors of the type 1 interferon - major histocompatibility complex class I in skeletal muscle: primary screen against the NCATS Pharmaceutical Collection (AID 1347407).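 Note: luminescence of HiBiT knocked into endogenous HLA-B as interferon-induced MHC class I level.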 The procedure, abridged:
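Compounds […] were added to CRISPR-engineered HLA-B-HiBiT C25cl48 human myoblasts with 4.0 ng/ml IFN-beta. After 24 hrs at 37 C, cells were lysed and HiBiT luminescence measured.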

Assay [5] is described as follows: qHTS for inhibitors of adenylyl cyclases using a fission yeast platform: a pilot screen against the NCATS LOPAC library (AID 1347410). The procedure, abridged: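 GFP from fbp1-GFP reporter, read by Acumen laser cytometry, indicates AC inhibition in fission yeast expressing AC9, GNAS and PDE4D2. Cells grown 18 h in the dark at 30C with compounds, final up to 57 uM.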

Assay [6] deals with Protein phosphatase 1D (Homo sapiens) (UniProt O15297). Put plainly: RapidFire Mass Spectrometry qHTS Assay for Modulators of WT P53-Induced Phosphatase 1 (WIP1) (AID 1347424). Note: series mostly up to about 63 µM. The procedure, abridged:
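RapidFire MS readout of dephosphorylated VEPPL-S-QETFS product, with 1 uM isotope-labelled peptide standard. Reaction: 10 nM WIP1, 2 uM phosphopeptide substrate, 5 min, room temperature, after 1 h compound preincubation; stopped with 0.5% formic acid.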

The target is the same in assay [7]. Kind of assay: Rhodamine-PBP qHTS Assay for Modulators of WT P53-Induced Phosphatase 1 (WIP1) (AID 1347425). The procedure, abridged: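 5 nM WIP1 + 10 uM Rh-PBP, 50 mM Tris pH 7.5, 30 mM MgCl2, 1 mM TCEP, 0.1 mM EGTA, BSA; cpds pinned, 1 hr RT; + 10 uM phosphopeptide; fluorescence 1-min reads x 11 min; delta = f1 - f0.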
Assay [8] in a line: Validation qHTS assay for inhibitors of Activation Induced Cytidine Deaminase (AID): UDG Counterscreen signal (AID 1347427). The procedure, abridged:
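Fluorescence at 560 nm excitation, 665 nm emission reports UDG signal after 250 mM NaOH (2x) addition and 30 min. Enzymes (AID 1 uM, UDG 2 U/mL, at 4/3x) preincubated 10 min with compound, then 4 h with 4x 250 nM DJC20/DJC23 substrate at room temperature.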

Assay [9] has as its target Single-stranded DNA cytosine deaminase (Homo sapiens) (UniProt Q9GZX7). Kind of assay: Validation qHTS assay for inhibitors of Activation Induced Cytidine Deaminase (AID): AID signal (AID 1347429). The procedure, abridged:
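Steps: dispense AID with UDG; pin-transfer compound up to 114 uM final; add DJC20/DJC23 substrate and hold 4 hr at room temperature; add NaOH, hold 30 min; read FRET signal (540/590 nm).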

Assay [10] is described as follows: Primary qHTS for inhibitors of La Crosse Virus (LACV) - induced cell death in SH-SY5Y cells (AID 1508616).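 Note: top concentration of the series differs between compounds; higher means more rescue of cells from virus-induced death.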 The procedure, abridged:
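SH-SY5Y, 6000 cells/well; cpd via pin tool in DMSO; LACV 0.01 MOI; 6 d 37C 5% CO2; ATPLite, 5 min RT; luminescence normalized to ±virus DMSO controls.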

Inconclusive results are not listed. Activity calls are given as the source filed them. Calls come from the whole dose curve; as a rule, active = well fitted curve in the direction sought with a large enough effect; inconclusive = small, poorly fitted or top-dose-only effect, or another doubt; inactive = no such curve, though single readings can be large; an effect the other way counts as inactive or inconclusive.

Single-stranded DNA cytosine deaminase (Homo sapiens), sequence (Q9GZX7 whole entry, looked up): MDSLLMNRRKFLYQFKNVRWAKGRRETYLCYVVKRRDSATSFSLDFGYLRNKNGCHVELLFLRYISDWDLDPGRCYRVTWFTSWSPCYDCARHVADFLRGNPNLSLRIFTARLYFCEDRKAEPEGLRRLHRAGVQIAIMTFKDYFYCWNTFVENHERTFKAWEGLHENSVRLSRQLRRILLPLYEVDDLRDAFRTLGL
Protein phosphatase 1D (Homo sapiens), sequence (O15297 whole entry, looked up): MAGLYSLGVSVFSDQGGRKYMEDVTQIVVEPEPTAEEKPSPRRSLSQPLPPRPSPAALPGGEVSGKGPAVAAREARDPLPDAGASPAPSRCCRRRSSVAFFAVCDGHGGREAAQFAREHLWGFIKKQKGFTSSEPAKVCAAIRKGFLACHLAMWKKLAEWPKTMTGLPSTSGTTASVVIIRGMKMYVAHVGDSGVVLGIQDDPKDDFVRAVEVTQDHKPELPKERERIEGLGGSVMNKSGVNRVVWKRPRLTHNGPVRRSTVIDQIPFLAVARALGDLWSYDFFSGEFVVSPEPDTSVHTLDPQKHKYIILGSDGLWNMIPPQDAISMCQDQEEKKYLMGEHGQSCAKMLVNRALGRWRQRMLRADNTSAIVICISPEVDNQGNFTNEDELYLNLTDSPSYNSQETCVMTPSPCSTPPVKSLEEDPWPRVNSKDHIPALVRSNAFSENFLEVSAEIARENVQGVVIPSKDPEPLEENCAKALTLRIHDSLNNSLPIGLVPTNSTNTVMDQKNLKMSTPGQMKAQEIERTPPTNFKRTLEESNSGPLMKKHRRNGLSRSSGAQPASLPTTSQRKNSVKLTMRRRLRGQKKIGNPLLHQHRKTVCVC

Consider `CN(C)CCCN1c2ccccc2Sc2ccccc21`, for which the molecule was called inactive in assay [1], in assay [5], in assay [7] and in assay [8]. Besides, the Potency result in assay [2], in assay [3], in assay [4], in [6], in [9] and in assay [10] was “inactive” throughout.
In the case of `CCNC(=O)N1CCN(CCCC(c2ccc(F)cc2)c2ccc(F)cc2)CC1`, the molecule was called inactive in assay [1], in assay [5], in assay [7] and in [8]. In addition, the Potency result in assay [2], in assay [3], in assay [4], in [6], in assay [9] and in assay [10] was “inactive” each time.
As to `Cc1nc2c([nH]1)c(=O)n(C)c(=O)n2Cc1ccco1`, the result in [1], in [5], in assay [7] and in assay [8] was inactive. Moreover, the Potency result in [2], in [3], in [4], in [6], in [9] and in assay [10] was “inactive” throughout.
For `CN1CCN(C2=Nc3ccccc3Oc3ccc(Cl)cc32)CC1`, the call in assay [1], in [5], in [7] and in assay [8] was inactive. In addition, the Potency result in assay [2], in assay [3], in assay [4], in assay [6], in assay [9] and in [10] was “inactive” each time.
With `O=C(O)CCCCCCCC(=O)O`, the result in assay [1], in assay [5], in assay [7] and in assay [8] was inactive. For the same molecule, the Potency entry in assay [2], in assay [3], in assay [4], in [6], in assay [9] and in assay [10] was “inactive” each time.
In the case of `CC1=C(C)C(=O)C(CCCCC#CCCCC#CCO)=C(C)C1=O`, the molecule was classed as inactive in assay [1], in assay [5], in assay [7] and in [8]. For the same molecule, the Potency result in assay [3], in assay [4], in assay [6], in assay [9] and in [10] was “inactive” in each case.
With `CCN(CC)CC(=O)Nc1c(C)cccc1C`, the molecule was called inactive in assay [1], in assay [5], in assay [7] and in assay [8]. In addition, the Potency result in assay [3], in [4], in [6], in assay [9] and in assay [10] was “inactive” throughout.
Regarding `CCc1c(C)[nH]c2c1C(=O)C(CN1CCOCC1)CC2` (stereo not drawn), the outcome in [1], in assay [5], in [7] and in [8] was inactive. Also, the Potency entry in assay [3], in assay [4], in assay [6], in assay [9] and in assay [10] was “inactive” each time.
For the molecule `CCCOc1ccccc1-c1nc2n[nH]nc2c(=O)[nH]1`, the outcome in assay [1], in [5], in assay [7] and in assay [8] was inactive. The Potency result in assay [3], in assay [4], in assay [6], in assay [9] and in assay [10] was “inactive” in each case.
With `COc1ccc(CN(CCN(C)C)c2ccccn2)cc1`, the outcome in assay [1], in assay [5] and in assay [7] was inactive. Also, the Potency result in assay [2], in [3], in [4], in [6] and in [10] was “inactive” in each case.
For `c1ccc2c(c1)CCCC2C1=NCCN1` (stereo not drawn), the outcome in assay [1], in assay [5], in assay [7] and in assay [8] was inactive. The Potency entry in assay [3], in [4], in [6], in assay [9] and in assay [10] was “inactive” throughout.
Take `C[N+](C)(C)CCCCCCCCCC[N+](C)(C)C`: the outcome in [1], in [5], in assay [7] and in assay [8] was inactive. Also, the Potency entry in assay [3], in [4], in assay [6], in assay [9] and in [10] was “inactive” in each case.
`Cc1ccc(/C(=C\CN2CCCC2)c2ccccn2)cc1`: the call in [1], in assay [7] and in assay [8] was inactive. In addition, the Potency entry in assay [2], in assay [6], in assay [9] and in [10] was “inactive” each time.
Regarding `CCN(CC)CCNC(=O)c1cc(S(C)(=O)=O)ccc1OC`, the molecule was classed as inactive in assay [1], in assay [5], in [7] and in [8]. For the same molecule, the Potency entry in assay [3], in [4], in assay [6], in [9] and in assay [10] was “inactive” throughout.
With `CCOC(=O)C1=C(C)NC(C)=C(C(=O)OC)C1c1cccc([N+](=O)[O-])c1` (stereo not drawn), the call in [1], in assay [5] and in assay [8] was inactive. In addition, the Potency entry in assay [2], in [6], in assay [9] and in assay [10] was “inactive” in each case. In addition, the Potency in assay [3] is 12.6 µM (active).
For `COCC(=O)O[C@]1(CCN(C)CCCc2nc3ccccc3[nH]2)CCc2cc(F)ccc2[C@@H]1C(C)C`, the molecule was called inactive in [1], in assay [5], in assay [7] and in [8]. Further, the Potency result in [2], in assay [6], in assay [9] and in [10] was “inactive” each time.
In the case of `CCCCNC(=O)NS(=O)(=O)c1ccc(C)cc1`, the call in assay [1], in [5], in assay [7] and in assay [8] was inactive. In addition, the Potency entry in assay [2], in assay [6], in assay [9] and in assay [10] was “inactive” each time.
Regarding `COCCc1ccc(OCC(O)CNC(C)C)cc1` (stereo not drawn), the molecule was classed as inactive in [1], in assay [5], in [7] and in assay [8]. For the same molecule, the Potency result in assay [3], in assay [4], in assay [6], in assay [9] and in assay [10] was “inactive” throughout.
In the case of `CCn1cc(C(=O)O)c(=O)c2cc3c(cc21)OCO3`, the result in [1], in assay [5], in [7] and in assay [8] was inactive. In addition, the Potency entry in [3], in assay [4], in assay [6], in [9] and in assay [10] was “inactive” throughout.
Take `CC(=O)Nc1nnc(S(N)(=O)=O)s1`: the call in assay [1], in [5], in assay [7] and in assay [8] was inactive. In addition, the Potency result in [3], in [4], in assay [6], in assay [9] and in [10] was “inactive” in each case.
As for `CC(C)[N+](C)(CCOC(=O)C1c2ccccc2Oc2ccccc21)C(C)C`, the outcome in assay [1], in [5], in [7] and in assay [8] was inactive. The Potency result in assay [3], in assay [4], in assay [6], in [9] and in assay [10] was “inactive” in each case.
In the case of `OCCN1CCN(CC/C=C2/c3ccccc3Sc3ccc(C(F)(F)F)cc32)CC1`, the outcome in assay [1], in [5], in assay [7] and in [8] was inactive. Further, the Potency entry in [2], in assay [3], in assay [6], in [9] and in assay [10] was “inactive” throughout.
`Fc1ccc(C(c2ccc(F)cc2)N2CCN(C/C=C/c3ccccc3)CC2)cc1`: the outcome in [1], in assay [5], in assay [7] and in assay [8] was inactive. Moreover, the Potency entry in assay [3], in assay [4], in assay [6], in [9] and in assay [10] was “inactive” throughout.
Turning to `Cc1ccc(=O)n(-c2ccccc2)c1`, the molecule was classed as inactive in [1], in assay [5], in [7] and in [8]. Also, the Potency result in [3], in assay [4], in [6], in assay [9] and in assay [10] was “inactive” in each case.
Take `CC(C)(Oc1ccc(CCNC(=O)c2ccc(Cl)cc2)cc1)C(=O)O`: the outcome in [1], in assay [5], in assay [7] and in [8] was inactive. The Potency result in [2], in assay [6], in [9] and in assay [10] was “inactive” each time.
